Unmarked numbers belong to inactive results.

The assay deals with primary human airway basal cells (HBEC, luciferase-transduced). The assay can be described thus: proliferation (luciferase bioluminescence) Z score relative to plate mean; higher = more proliferation / more cells, active = 1.96 or more. The note with it: donor: 1, library: ENZO Libraries, 4 days. Here is the method: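 Primary human bronchial epithelial (airway basal) cells from two donors, lentivirally transduced with pHIV-Luc-ZsGreen, were seeded at 2000 cells/well in 384-well plates in FAD medium with ENZO or Prestwick library compounds and cultured for 4 days. Luciferin was then added and bioluminescence was read as a measure of cell number. Relative light units were converted to Z scores against the plate, and the mean of triplicate wells is reported.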

With `Nc1ccc(CC(CC(=O)O)C(=O)O)cc1` [4-Amino-D L-benzylsuccinic acid], the proliferation (0.5 µM) was 0.379 and the proliferation (5 µM) was -0.241.
For `Nc1ncn([C@H]2C[C@H](O)[C@@H](CO)O2)c(=O)n1` [5-Aza-2'-deoxycytidine], the proliferation (0.5 µM) was -0.383 and the proliferation (5 µM) was -0.302.
Take `CO[C@H]1C[C@@H]2CC[C@@H](C)[C@@](O)(O2)C(=O)C(=O)N2CCCC[C@H]2C(=O)O[C@H]([C@H](C)C[C@@H]2CC[C@@H](O)[C@H](OC)C2)CC(=O)[C@H](C)/C=C(\C)[C@@H](O)[C@@H](OC)C(=O)[C@H](C)C[C@H](C)/C=C/C=C/C=C/1C` [Rapamycin]: the proliferation is, setting by setting: (0.5 µM) -3.38; (5 µM) -1.63.
The like results for `CC(C)CC(=O)N[C@H](C(=O)N[C@H](C(=O)N[C@@H](CC(C)C)[C@@H](O)CC(=O)N[C@@H](C)C(=O)N[C@@H](CC(C)C)[C@@H](O)CC(=O)O)C(C)C)C(C)C` [Pepstatin A] were, in that order, 0.161 and 0.196.
For `O=Nc1c(-c2c(O)[nH]c3ccccc23)[nH]c2ccccc12` [Indirubin-3'-monooxime] the same measures were -0.0926 and 2.48 (active).
With `NC(=O)c1ccncc1` [Isonicotinamide], the proliferation is, setting by setting: (0.5 µM) 0.125; (5 µM) -0.0123.
The like results for `CC(=O)Nc1ccc(C(=O)Nc2ccccc2N)cc1` were, in that order, 0.183 and -0.038.
For `O=C1c2ccccc2C(=O)c2c(NCCc3ccc(O)cc3)ccc(NCCc3ccc(O)cc3)c21` the same measures were 0.275 and -0.000622.
Take `COc1cc2nc(N3CCCN(C)CC3)nc(NC3CCN(Cc4ccccc4)CC3)c2cc1OC`: the proliferation by setting is: (0.5 µM) -0.123; (5 µM) -0.996.
For the compound `O=C1Nc2ccc(I)cc2/C1=C/c1cc(Br)c(O)c(Br)c1`, the proliferation was -0.115 (0.5 µM) and -0.66 (5 µM).
With `CCCC[C@@H](C=O)NC(=O)OC(C)(C)C`, the proliferation is, setting by setting: (0.5 µM) 0.474; (5 µM) -0.0416.
`CCN1C(=O)C=CC1=O` [N-Ethylmaleimide]: the proliferation is 0.0934 (0.5 µM) and -0.247 (5 µM).
The like results for `Oc1ccc(-c2nc(-c3ccc(F)cc3)c(-c3ccncc3)[nH]2)cc1` were, in that order, 0.995 and 0.0853.
On to `CCCCCCCCCCCCC/C=C/[C@@H](O)[C@@H](N)CO` [D-erythro-Sphingosine], for which the proliferation was -0.0291 (0.5 µM) and 0.187 (5 µM).
For the compound `CC(NC(=O)C(Cc1ccccc1)NC(=O)OCc1ccccc1)C(=O)CF` (centres undefined), the proliferation (0.5 µM) was -0.176 and the proliferation (5 µM) was -0.114.
Turning to `O=C1Cc2c([nH]c3ccc(Br)cc23)-c2ccccc2N1` [Kenpaullone], the proliferation by setting is: (0.5 µM) 3.89 (active); (5 µM) -0.683.
The like results for `CC(C)c1cc(/C=C(\C#N)C(=O)NCCCc2ccccc2)cc(C(C)C)c1O` were, in that order, -0.208 and -0.405.
The like results for `O=C(c1ccc(Cl)cc1Cl)n1nnc2ccccc21` were, in that order, -0.0821 and 0.316.
Take `CC(C)C[C@H](NC(=O)[C@H]1O[C@@H]1C(=O)O)C(=O)NCCCCN=C(N)N`: the proliferation was -0.0103 (0.5 µM) and -0.0032 (5 µM).
Turning to `N#CC(=C(/N)Sc1ccccc1N)/C(C#N)=C(/N)Sc1ccccc1N`, the proliferation was -1.3 (0.5 µM) and -1.33 (5 µM).
The like results for `COC(=O)C[C@H](NC(=O)[C@H](C)NC(=O)[C@@H](NC(=O)OCc1ccccc1)C(C)C)C(=O)CF` were, in that order, -0.208 and -0.0506.
The like results for `CCCC(CCC)C(=O)NO` [Valproic acid hydroxamate] were, in that order, -0.292 and -0.132.
Turning to `CC[C@H](CO)Nc1nc(NCc2ccccc2)c2ncn(C(C)C)c2n1` [Roscovitine], the proliferation (0.5 µM) is -0.00187 and the proliferation (5 µM) is -0.592.
The like results for `O=C(O)c1cc(NCc2cc(O)ccc2O)ccc1O` [2-Hydroxy-5-(25-dihydroxybenzylamino)benzoic acid] were, in that order, -0.149 and -0.503.
On to `C[C@]1(Cn2ccnn2)[C@H](C(=O)O)N2C(=O)C[C@H]2S1(=O)=O` [Tazobactam], for which the proliferation by setting is: (0.5 µM) 0.216; (5 µM) 0.201.
For `NC(=O)c1cccc(-c2cccc(OC(=O)NC3CCCCC3)c2)c1` the same measures were 0.0752 and 0.55.
`Cc1ccc(NC(=O)c2cccc(N(C)C)c2)cc1NC(=O)c1ccc(O)cc1`: the proliferation was 0.389 (0.5 µM) and 0.18 (5 µM).

Source of the values: the supplement of paper PMC12045047.
